Measured values reported in PubChem BioAssay (EPA / NIEHS).
Calls of active or inactive are those of the source. Rule for the calls: active = hit-call score of the fitted dose curve at least 0.9, where 1 is the maximum; inactive = score below 0.9.

How the values were obtained:
[1] = read-out: Interleukin-1 alpha (IL1a), IL1A (gene 3552); experiment: BSK_KF3CT_IL1a: BioMAP Diversity Plus: KF3CT Assay for Interleukin-1 alpha (IL1a) Biomarker Activity (AID 2283070); settings: primary human keratinocytes with fibroblasts; actives raise or lower the signal
How it was run: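 Primary skin co-culture (keratinocytes, foreskin fibroblasts), 24 h exposure; ELISA for IL-1a; bidirectional curve fit vs DMSO.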

[2] = read-out: TIMP metallopeptidase inhibitor 2 (TIMP2), TIMP2 (gene 7077); experiment: BSK_KF3CT_TIMP2: BioMAP Diversity Plus: KF3CT Assay for TIMP metallopeptidase inhibitor 2 (TIMP2) Biomarker Activity (AID 2283071); settings: primary human keratinocytes with fibroblasts; actives raise or lower the signal
How it was run: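 TIMP-2 measured by ELISA at 24 h in human keratinocyte/fibroblast primary co-cultures exposed to chemicals. Both increases and decreases were fitted against DMSO. Parallel cultures were stained with SRB for total protein as an overt-cytotoxicity check.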

[3] = read-out: Transforming growth factor beta 1 (TGFb1), TGFB1 (gene 7040); experiment: BSK_KF3CT_TGFb1: BioMAP Diversity Plus: KF3CT Assay for Transforming growth factor beta 1 (TGFb1) Biomarker Activity (AID 2283072); settings: primary human keratinocytes with fibroblasts; actives raise or lower the signal
How it was run: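 ELISA quantifies TGF-b1 at 24 h post-dose in a primary human skin co-culture of keratinocytes and fibroblasts, with gain or loss judged against DMSO. Parallel SRB total-protein staining flags overt cytotoxicity.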

[4] = read-out: C-C motif chemokine 2 (Homo sapiens) (UniProt P13500); experiment: BSK_KF3CT_MCP1: BioMAP Diversity Plus: KF3CT Assay for Monocyte Chemoattractant Protein 1 (MCP1/CCL2) Biomarker Activity (AID 2283073); settings: primary human keratinocytes with fibroblasts; actives raise or lower the signal
How it was run: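 Human keratinocyte plus foreskin fibroblast primary co-culture exposed to chemical for 24 h. MCP-1 levels measured by ELISA. Bidirectional curve fitting relative to DMSO negative control as baseline.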

[5] = read-out: Matrix Metallopeptidase 9 (MMP9), MMP9 (gene 4318); experiment: BSK_KF3CT_MMP9: BioMAP Diversity Plus: KF3CT Assay for Matrix Metallopeptidase 9 (MMP9) Biomarker Activity (AID 2283074); settings: primary human keratinocytes with fibroblasts; actives raise or lower the signal;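 for AC50: MMP9 protein level quantified by ELISA in the co-culture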
How it was run: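 ELISA read-out of MMP-9 at 24 h post-dosing in a co-culture of human skin keratinocytes and foreskin fibroblasts. Gain or loss of signal was fitted in both directions against DMSO.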

[6] = read-out: urokinase plasminogen activator (uPA), PLAU (gene 5328); experiment: BSK_KF3CT_uPA: BioMAP Diversity Plus: KF3CT Assay for urokinase plasminogen activator (uPA) Biomarker Activity (AID 2283075); settings: primary human keratinocytes with fibroblasts; actives raise or lower the signal
How it was run: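 Skin co-culture (keratinocytes + foreskin fibroblasts), human primary; 24 h post-dose; uPA by ELISA; gain/loss fit vs DMSO baseline.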

CD40, CD40 (gene 958) [7] = experiment: BSK_LPS_CD40: BioMAP Diversity Plus: LPS Assay for CD40 Biomarker Activity (AID 2283076); settings: primary human HUVEC with PBMC; actives raise or lower the signal
How it was run: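 Primary human umbilical vein endothelial cells co-cultured with peripheral blood mononuclear cells, LPS-stimulated, were dosed with chemical and read 24 h later. CD40 levels were measured by ELISA and fitted bidirectionally against DMSO as negative control and baseline.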

[8] = read-out: E-selectin (Homo sapiens) (UniProt P16581); experiment: BSK_LPS_Eselectin: BioMAP Diversity Plus: LPS Assay for Eselectin Biomarker Activity (AID 2283077); settings: primary human HUVEC with PBMC; actives raise or lower the signal
How it was run: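 Human umbilical vein endothelial cells co-cultured with peripheral blood mononuclear cells under LPS stimulation; E-selectin measured by ELISA 24 h after chemical dosing. Activity fitted bidirectionally against DMSO as negative control and baseline.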

[9] = BSK_LPS_SRB: Viability Assessment in the BioMAP Diversity Plus: LPS Assay (AID 2283079); settings: primary human HUVEC with PBMC;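 note: total protein by sulforhodamine B absorbance as a cytotoxicity measure; measured one day after compound addition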
How it was run: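 Human umbilical vein endothelial cells co-cultured with PBMC (LPS system) were dosed for 24 h. Total protein was stained with 0.1% sulforhodamine B after 10% TCA fixation, read at 560 nm, and fitted bidirectionally against DMSO baseline.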

[10] = read-out: Interleukin-1 alpha (IL1a), IL1A (gene 3552); experiment: BSK_LPS_IL1a: BioMAP Diversity Plus: LPS Assay for Interleukin-1 alpha (IL1a) Biomarker Activity (AID 2283080); settings: primary human HUVEC with PBMC; actives raise or lower the signal
How it was run: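 Human umbilical vein endothelial cells co-cultured with peripheral blood mononuclear cells were LPS-stimulated and exposed to test chemicals for 24 h. IL-1 alpha was quantified by ELISA, with bidirectional curve fitting against DMSO as the negative control and baseline.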

[11] = read-out: Monocyte Chemoattractant Protein-1 (MCP1), CCL2 (gene 6347); experiment: BSK_LPS_MCP1: BioMAP Diversity Plus: LPS Assay for Monocyte Chemoattractant Protein-1 (MCP1) Biomarker Activity (AID 2283081); settings: primary human HUVEC with PBMC; actives raise or lower the signal;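 for AC50: co-culture stimulated with LPS; secreted MCP-1 protein quantified by ELISA in culture supernatant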
How it was run: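 HUVEC plus PBMC co-culture (human primary cells, LPS system) exposed to test chemical for 24 h; MCP-1 measured by ELISA. Bidirectional curve fitting against DMSO baseline; parallel SRB total-protein staining flags overt cytotoxicity.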

[12] = BSK_LPS_PGE2: BioMAP Diversity Plus: LPS Assay for Prostaglandin E2 (PGE2) Biomarker Activity (AID 2283082); settings: primary human HUVEC with PBMC; actives raise or lower the signal;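 for AC50: secreted prostaglandin E2 measured by ELISA in LPS-stimulated co-culture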
How it was run: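 PGE2 release measured by ELISA in an LPS-activated co-culture of human umbilical vein endothelial cells and peripheral blood mononuclear cells, read at 24 h post-dosing. DMSO served as baseline for bidirectional curve fitting.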

[13] = read-out: Macrophage colony-stimulating factor (MCSF), CSF1 (gene 1435); experiment: BSK_LPS_MCSF: BioMAP Diversity Plus: LPS Assay for Macrophage colony-stimulating factor (MCSF) Biomarker Activity (AID 2283083); settings: primary human HUVEC with PBMC; actives raise or lower the signal
How it was run: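 Human umbilical vein endothelial cells co-cultured with peripheral blood mononuclear cells were exposed to compound for 24 h. M-CSF levels were measured by ELISA, and bidirectional curve fitting used DMSO as the negative control and baseline.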

[14] = read-out: Tumor necrosis factor (Homo sapiens) (UniProt P01375); experiment: BSK_LPS_TNFa: BioMAP Diversity Plus: LPS Assay for Tumour Necrosis Factor alpha (TNFa) Biomarker Activity (AID 2283085); settings: primary human HUVEC with PBMC; actives raise or lower the signal;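 for AC50: TNFa protein level quantified by ELISA in the co-culture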
How it was run: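 TNFa was quantified by ELISA in LPS-activated co-cultures of human endothelial cells and PBMC, 24 h post-dosing. Both increases and decreases versus DMSO were fitted.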

[15] = read-out: Vascular cell adhesion molecule 1 (VCAM1), VCAM1 (gene 7412); experiment: BSK_LPS_VCAM1: BioMAP Diversity Plus: LPS Assay for Vascular cell adhesion molecule 1 (VCAM1) Biomarker Activity (AID 2283086); settings: primary human HUVEC with PBMC; actives raise or lower the signal
How it was run: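 VCAM-1 quantified by ELISA in an LPS-activated co-culture of human endothelial cells and peripheral blood mononuclear cells, read 24 h post-treatment. Fitted in both directions versus DMSO; parallel SRB staining flags overt cytotoxicity.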

CD38, CD38 (gene 952) = experiment: BSK_SAg_CD38: BioMAP Diversity Plus: SAg Assay for CD38 Biomarker Activity (AID 2283087); settings: primary human HUVEC with PBMC; actives raise or lower the signal
How it was run: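 CD38 quantified by ELISA (fluorescence) in a superantigen-activated endothelial cell–PBMC co-culture at 24 h post-dose. Activity fitted in both directions relative to DMSO; parallel SRB and Alamar Blue cytotoxicity read-outs.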

CD40, CD40 (gene 958) [16] = experiment: BSK_SAg_CD40: BioMAP Diversity Plus: SAg Assay for CD40 Biomarker Activity (AID 2283088); settings: primary human HUVEC with PBMC; actives raise or lower the signal
How it was run: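 Human umbilical vein endothelial cells co-cultured with PBMC; CD40 levels measured by ELISA with fluorescence read-out 24 h after chemical dosing. Gain or loss of signal fitted bidirectionally against DMSO baseline.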

CD69, CD69 (gene 969) = experiment: BSK_SAg_CD69: BioMAP Diversity Plus: SAg Assay for CD69 Biomarker Activity (AID 2283089); settings: primary human HUVEC with PBMC; actives raise or lower the signal;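 for AC50: cell surface CD69 protein quantified by ELISA with fluorescence detection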
How it was run: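 Endothelial/PBMC co-culture; chemical added; 24 h incubation; CD69 ELISA with fluorescence detection; bidirectional fit vs DMSO.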

[17] = read-out: Tissue Factor, F3 (gene 2152); experiment: BSK_LPS_TissueFactor: BioMAP Diversity Plus: LPS Assay for Tissue Factor Biomarker Activity (AID 2283084); settings: primary human HUVEC with PBMC; actives raise or lower the signal
How it was run: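 Human umbilical vein endothelial cells co-cultured with peripheral blood mononuclear cells were dosed and stimulated with LPS. Cell-surface CD142 was quantified by ELISA at 24 h. Activity was fitted bidirectionally against DMSO baseline.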

[18] = read-out: Interleukin-8 (IL8), CXCL8 (gene 3576); experiment: BSK_LPS_IL8: BioMAP Diversity Plus: LPS Assay for Interleukin-8 (IL8) Biomarker Activity (AID 2283078); settings: primary human HUVEC with PBMC; actives raise or lower the signal
How it was run: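 Human umbilical vein endothelial cells co-cultured with PBMC were stimulated with LPS; IL-8 levels were measured by ELISA 24 h after chemical dosing. Activity was fitted bidirectionally against DMSO as negative control and baseline.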

Measured: AC50

Tumor necrosis factor (Homo sapiens), sequence (P01375 whole entry, looked up): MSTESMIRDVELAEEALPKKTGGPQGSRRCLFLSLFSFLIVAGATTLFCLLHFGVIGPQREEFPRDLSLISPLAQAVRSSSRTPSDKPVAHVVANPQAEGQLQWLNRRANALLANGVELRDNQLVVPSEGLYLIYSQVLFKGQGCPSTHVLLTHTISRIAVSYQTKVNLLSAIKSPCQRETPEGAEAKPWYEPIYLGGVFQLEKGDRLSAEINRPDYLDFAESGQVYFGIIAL
E-selectin (Homo sapiens), sequence (P16581 whole entry, looked up): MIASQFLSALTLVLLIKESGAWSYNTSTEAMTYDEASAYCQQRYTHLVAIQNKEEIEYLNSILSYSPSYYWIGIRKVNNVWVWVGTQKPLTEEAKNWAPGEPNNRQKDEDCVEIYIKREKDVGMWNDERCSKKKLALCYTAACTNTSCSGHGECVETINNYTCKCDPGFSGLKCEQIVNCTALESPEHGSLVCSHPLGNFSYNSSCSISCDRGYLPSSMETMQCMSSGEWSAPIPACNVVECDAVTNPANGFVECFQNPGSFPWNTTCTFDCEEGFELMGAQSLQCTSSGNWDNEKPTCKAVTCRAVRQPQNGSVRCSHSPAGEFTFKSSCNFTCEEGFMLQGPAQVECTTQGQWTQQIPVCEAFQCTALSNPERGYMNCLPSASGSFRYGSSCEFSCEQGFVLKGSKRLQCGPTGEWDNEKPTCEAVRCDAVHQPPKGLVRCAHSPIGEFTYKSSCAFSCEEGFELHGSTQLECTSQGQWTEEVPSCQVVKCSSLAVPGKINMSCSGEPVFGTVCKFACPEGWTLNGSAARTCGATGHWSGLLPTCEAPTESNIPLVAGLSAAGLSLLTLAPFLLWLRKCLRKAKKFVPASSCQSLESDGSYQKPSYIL

CCCCCCCCN(C)C
inactive: [1] | [2] | [3] | [4] | [5] | [6] | CD40, CD40 (gene 958) [7] | [8] | [9] | [10] | [11] | [12] | [13] | [14] | [15] | CD38, CD38 (gene 952) | CD40, CD40 (gene 958) [16] | CD69, CD69 (gene 969)

CCCC(CCC)C(=O)O
inactive: [1] | [2] | [3] | [4] | [5] | [6] | CD40, CD40 (gene 958) [7] | [8] | [9] | [10] | [11] | [12] | [13] | [14] | [15] | CD38, CD38 (gene 952) | CD40, CD40 (gene 958) [16] | CD69, CD69 (gene 969)

CCc1cccc(CC)c1N
inactive: [1] | [2] | [3] | [4] | [5] | [6] | CD40, CD40 (gene 958) [7] | [8] | [9] | [10] | [11] | [12] | [13] | [14] | [15] | CD38, CD38 (gene 952) | CD40, CD40 (gene 958) [16] | CD69, CD69 (gene 969)

CCOc1ccc2[nH]cc(C(=O)NCc3ccccc3)c(=O)c2n1
inactive: [1] | [2] | [3] | [4] | [5] | [6] | CD40, CD40 (gene 958) [7] | [8] | [9] | [10] | [11] | [12] | [13] | [14] | [15] | CD38, CD38 (gene 952) | CD40, CD40 (gene 958) [16] | CD69, CD69 (gene 969)

FC(F)(F)COC(OCC(F)(F)F)OCC(F)(F)F
inactive: [1] | [2] | [4] | [5] | [6] | CD40, CD40 (gene 958) [7] | [8] | [9] | [10] | [11] | [12] | [13] | [17] | [14] | [15] | CD38, CD38 (gene 952) | CD40, CD40 (gene 958) [16] | CD69, CD69 (gene 969)

CCN(CC)C(=S)SSC(=S)N(CC)CC
active: [1] 13.4 µM | [2] 12.4 µM | [4] 10.5 µM | [5] 14.2 µM | [6] 14.8 µM | CD40, CD40 (gene 958) [7] 30.4 µM | [8] 34.8 µM | [9] 31.1 µM | [11] 29.5 µM | [12] 14.9 µM | [13] 30.3 µM | [17] 27.6 µM | [14] 15.4 µM | [15] 28 µM | CD38, CD38 (gene 952) 31.7 µM | CD69, CD69 (gene 969) 20 µM

O=C(Cl)C(F)(F)C(F)(F)C(F)(F)C(=O)Cl
inactive: [1] | [2] | [4] | [5] | [6] | CD40, CD40 (gene 958) [7] | [8] | [18] | [9] | [10] | [11] | [12] | [13] | [17] | [14] | [15] | CD38, CD38 (gene 952) | CD40, CD40 (gene 958) [16] | CD69, CD69 (gene 969)
